Among the data in PubChem BioAssay AID1851 (National Center for Advancing Translational Sciences (NCATS), 2009) are AC50 and activity, negative = inhibition values, retold here.

Out of some 16,000 compounds screened, about 5,700 (36%) were called active. Another 24% or so got no clear call; they are omitted. Some of the results follow. A number with no mark means an inactive call. The call rests on the fitted dose curve; in most records, active means well fitted curve in the direction sought with a large enough effect; inconclusive means small, poorly fitted or top-dose-only effect, or effect the other way; inactive means no such curve, though single readings can be large or run the other way.
On the % scale 0 is the no-effect control and ±100 the full control effect.

The target in the experiment is Cytochrome P450 1A2 (Homo sapiens) (UniProt P05177). The experiment in a line: Cytochrome panel assay with activity outcomes. Conditions: recombinant CYP, pro-luciferin dealkylation, luminescence, p450-cyp1a2; series mostly up to 57.1 µM.
Cytochrome P450 1A2 (Homo sapiens), sequence (P05177 whole entry, looked up): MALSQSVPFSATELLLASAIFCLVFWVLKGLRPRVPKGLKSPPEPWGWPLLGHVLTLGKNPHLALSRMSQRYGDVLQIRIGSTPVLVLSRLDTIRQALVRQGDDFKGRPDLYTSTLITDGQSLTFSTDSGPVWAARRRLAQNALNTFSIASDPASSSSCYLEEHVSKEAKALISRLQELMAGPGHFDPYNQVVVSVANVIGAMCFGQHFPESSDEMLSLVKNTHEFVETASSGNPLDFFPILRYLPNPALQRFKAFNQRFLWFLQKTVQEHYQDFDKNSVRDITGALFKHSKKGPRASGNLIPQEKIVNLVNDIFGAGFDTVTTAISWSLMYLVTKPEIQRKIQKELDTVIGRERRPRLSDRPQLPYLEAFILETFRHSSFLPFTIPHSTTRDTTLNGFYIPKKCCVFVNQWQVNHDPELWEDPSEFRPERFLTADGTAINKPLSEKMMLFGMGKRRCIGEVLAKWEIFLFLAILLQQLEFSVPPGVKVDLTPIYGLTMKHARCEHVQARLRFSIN
Regarding `CN(C)CC[C@H](c1ccc(Br)cc1)c1ccccn1`, the AC50 entry is “inactive”.

Turning to `CCCCC(=O)Nc1ccc(C(=O)NNC(=O)CCc2ccccc2)cc1`, the AC50 result was “inactive”.

For the molecule `CNC(C)c1cc(OC)ccc1OC` (stereo not given), the AC50 result is “inactive”.

For `COc1cc(/C=C\c2ccc(OC)cc2OC)cc(OC)c1`, the AC50 is 0.794 µM (active).

As for `O=[N+]([O-])c1ccc2c(c1)Cc1cc(N=Cc3ccc4c(c3)OCO4)ccc1-2`, the AC50 is 0.794 µM (active).

With `Cc1noc(C)c1-c1nc(N2CCOCC2)c2ccccc2n1`, the AC50 was 0.316 µM (active).

Consider `COc1ccc(C(=O)N2CCC3(CCCN(Cc4ccncc4)C3)CC2)cc1`, for which the AC50 entry was “inactive”.

For `COc1cccc(-c2ccc3ncnc(NCCNC(C)=O)c3c2)c1`, the AC50 was 3.16 µM (active).

Consider `O=C(CSc1ccccc1)Nc1ccc(NC(=O)c2ccco2)cc1`, for which the AC50 entry was “inactive”.

On to `C1COC(NC(C2CC2)C2CC2)=N1`, for which the AC50 entry is “inactive”.

On to `c1ccc(Nc2nc(-c3ccc4c(c3)OCO4)nc3ccccc23)cc1`, for which the AC50 is 1.26 µM (active).

Regarding `Cn1cnnc1SCC(=O)n1c2ccccc2c2ccccc21`, the AC50 was 0.0501 µM (active).

For `O=C(c1ccncc1)N1CCC2(CC1)CCN(c1ccccc1)CC2`, the AC50 entry is “inactive”.

Turning to `CCN1CCN(C(=O)N[C@H](C(=O)N[C@@H]2C(=O)N3[C@@H]2SC(C)(C)[C@@H]3C(=O)O)c2ccccc2)C(=O)C1=O`, the AC50 entry is “inactive”.

`CC(=O)OC[C@@H]1O[C@@H](O/N=C2/C[C@@H](O)[C@@H](O)[C@@H]3[C@@H]4C(=O)N(C[C@@H]5CCCO5)C(=O)[C@H]4CC[C@@H]23)[C@H](OC(C)=O)[C@H](OC(C)=O)[C@@H]1OC(C)=O`: the activity, negative = inhibition was 5.86% [at 11.4 µM].

For the molecule `Nc1ccc(Sc2cnn(-c3ccccc3)c(=O)c2Cl)cc1`, the AC50 was 5.01 µM (active).

In the case of `CCOC(=O)CSc1n[nH]c(NC(=O)c2cccc(C)c2)n1`, the AC50 is 15.8 µM (active).

Turning to `Cc1ccc(C(=O)NC(=S)Nc2cccc3nsnc23)cc1`, the AC50 entry is “inactive”.

On to `CCN(CCO)Cc1csc2cccc(Br)c12`, for which the AC50 is 11.2 µM (active).

With `c1cncc(CNc2ncnc3ccc(-c4ccoc4)cc23)c1`, the AC50 is 0.316 µM (active).

On to `CC(c1ccc(Cl)cc1)n1c(-c2ccc3ccccc3n2)n[nH]c1=S` (stereo not given), for which the AC50 is 11.2 µM (active).

For `Cc1ccccc1-c1nc(N2CCNCC2)c2ccccc2n1`, the AC50 is 5.01 µM (active).

With `COC(=O)[C@@H]1CC[C@H](C)[C@@H](c2ccc(C)cc2)N1C(=O)c1ccc(/C=N\O[C@@H](C)CN2CCCc3nc(C)c(C)cc32)cc1`, the activity, negative = inhibition was -8.09% [at 11.4 µM].

For `Cc1noc(C)c1-c1ccc2ncnc(N3CCN(C)CC3)c2c1`, the AC50 is 12.6 µM (active).

Consider `CS(=O)(=O)N1CCC2(CCCN(C(c3ccccc3)c3ccccc3)C2)CC1`, for which the AC50 entry is “inactive”.

Regarding `O=c1c(-c2cccc(F)c2)nc2cncnc2n1-c1ccccc1`, the AC50 was 10 µM (active).

Regarding `O=C(NC[C@@H](O)CO)c1c(I)c(C(=O)NC[C@@H](O)CO)c(I)c(N(CCO)C(=O)CO)c1I`, the AC50 result was “inactive”.

For the molecule `Cc1cc2c(nc1C)CCCN2C[C@H](C)O/N=C1/[C@H]2O[C@@H]2[C@@H](O)[C@H]2[C@H]1CCn1c(=O)n(-c3ccccc3)c(=O)n12`, the activity, negative = inhibition was 2.9% [at 11.4 µM].

For `N#Cc1cccc(-c2nc3cnc(N4CCNCC4)nc3n(C3CC3)c2=O)c1`, the AC50 is 5.01 µM (active).

Regarding `Cc1ccc(NC(=O)CSCC(=O)Nc2ccc(N3CCOCC3)c(Cl)c2)cc1`, the AC50 entry was “inactive”.

Turning to `OC(CCCN1CCCCC1)(c1ccccc1)c1ccccc1`, the AC50 entry was “inactive”.

On to `Cc1ccccc1-c1ccc2ncnc(N3CCN(C)CC3)c2c1`, for which the concentration at half-maximal activity (AC50) is 3.16 µM (active).

As for `Nc1nc2c(ncn2COC(CO)CO)c(=O)[nH]1`, the AC50 entry was “inactive”.

As for `CC(C)(C)NC(=O)C(=O)NNC(=O)c1ccccc1`, the AC50 entry is “inactive”.

For the molecule `CN1CCN(C(c2ccccc2)c2ccccc2)CC1`, the AC50 result was “inactive”.

Take `CCc1c(O)nc(SCC(=O)NC(C)(C)C)n(-c2ccccc2)c1=O`: the AC50 result was “inactive”.

Take `CCCn1nnc(NC(=O)c2ccc(-c3cccc(Cl)c3)o2)n1`: the AC50 was 1.58 µM (active).

For `CSc1nc2c(c(C(F)(F)F)n1)CC(C)CC2` (stereo not given), the half-maximal activity concentration (AC50) is 25.1 µM (active).

On to `NC(=O)C(=O)O`, for which the AC50 result is “inactive”.

Take `NS(=O)(=O)c1cc2c(cc1Cl)=NC(CCC(=O)O)=NS=2(=O)O`: the activity, negative = inhibition was 4.98% [at 11.4 µM].

`NC(=O)c1ccc(N2CCCCC2)c(N2C(=O)C3CC=CCC3C2=O)c1` (stereo not given): the AC50 result is “inactive”.

As for `CCOC(=O)c1c(C)oc2c1cc(O)c1ccccc12`, the concentration at half-maximal activity (AC50) was 0.0631 µM (active).

For the molecule `O=c1oc2cc(Oc3ccc(C(F)(F)F)cc3[N+](=O)[O-])ccc2c2c1CCCC2`, the AC50 result was “inactive”.

Consider `CCCCOc1cc(C[C@@H]2CNC(=O)N2)ccc1OC`, for which the AC50 was 10 µM (active).

For the molecule `Cc1nc(SCC(=O)c2cc3ccccc3oc2=O)c(C#N)c(C)c1C(=O)Nc1ccccc1`, the AC50 entry was “inactive”.

As for `Cc1ccc(/C=N/NC(=O)c2cccs2)cc1[N+](=O)[O-]`, the AC50 is 2.24 µM (active).

For the molecule `Cc1nc2sc(C#N)c(N)c2c2c1CCCC2`, the AC50 is 2 µM (active).

`CC(=O)OC[C@H]1O[C@@H](O/N=C(\C)CCN2CCCCc3nc(C)c(C)cc32)[C@H](OC(C)=O)[C@@H](OC(C)=O)[C@H]1OC(C)=O`: the activity, negative = inhibition is -3.61% [at 11.4 µM].

Regarding `C#CCCCO/N=C1/C[C@@H](O)[C@@H](O)[C@@H]2[C@@H]3C(=O)N(CCC(=O)OCC)C(=O)[C@H]3CC[C@@H]12`, the activity, negative = inhibition was -0.481% [at 11.4 µM].

In the case of `O=C(NCCOC(=O)c1ccc(C(=O)OCCNC(=O)c2cccnc2)s1)c1cccnc1`, the AC50 entry is “inactive”.

As for `O=C(O)[C@@H](O)[C@@H](O)[C@@H](O[C@H]1O[C@@H](CO)[C@@H](O)[C@@H](O)[C@@H]1O)[C@@H](O)CO`, the AC50 result was “inactive”.

Consider `c1ccc(C(c2ccccc2)N2CCC3(CCNCC3)CC2)cc1`, for which the AC50 entry was “inactive”.

For `Fc1ccc2c(c1)C1C=CCC1C(c1cc3c(cc1Br)OCO3)N2` (stereo not given), the AC50 was 0.891 µM (active).

`O=C1S/C(=C/c2ccc(N3CCOCC3)o2)C(=O)N1Cc1ccc(F)cc1`: the AC50 was 3.55 µM (active).

On to `CC(=O)Nc1nnc(SCc2ccc(F)cc2)s1`, for which the AC50 is 10 µM (active).

Consider `CC(C)(O)C#Cc1ccc(C(=O)NCc2cccs2)s1`, for which the AC50 was 15.8 µM (active).

Take `Cc1sc2ccccc2[n+]1CCC(C)S(=O)(=O)[O-]` (stereo not given): the AC50 entry is “inactive”.

Consider `CN(C)c1ncc2nc(-c3ccc(F)cc3)c(=O)n(C)c2n1`, for which the AC50 is 1.58 µM (active).

Consider `Cc1ccc(Sc2ccc(NC(=O)c3ccc(S(C)(=O)=O)cc3Cl)cc2)cc1`, for which the AC50 entry is “inactive”.

On to `c1cc2c(cc1C(N1CCNCC1)N1CCNCC1)OCO2`, for which the activity, negative = inhibition is -3.03% [at 2.29 µM].

`CCCCC1CC(/C(C)=N/NC(N)=O)OC1=O` (stereo not given): the AC50 result is “inactive”.

Turning to `C=CCNC(=O)/C(=C\C=C\c1ccccc1)NC(=O)c1ccc(OCCCC)cc1`, the AC50 entry was “inactive”.

In the case of `COc1ccc(N2CCN(C(=S)Nc3cc(C)cc(C)c3)CC2)cc1`, the AC50 result is “inactive”.

Consider `O=C1[C@H]2[C@H]3[C@H](O)[C@H](O)C/C(=N/OC[C@@H](O)COCc4ccco4)[C@@H]3CC[C@@H]2C(=O)N1C[C@@H]1CCCO1`, for which the activity, negative = inhibition is 6.9% [at 11.4 µM].

Take `OC(COc1ccc(OCC(O)CN2CCCCCC2)cc1)CN1CCCCCC1` (stereo not given): the AC50 entry was “inactive”.

`COc1ccc2[nH]cc(CCNc3cc(-c4cccc(C#N)c4)ncn3)c2c1`: the AC50 is 0.794 µM (active).

As for `Cc1ccccc1C(C(=O)NC1CCCC1)N(C(=O)Cc1cccs1)c1ccc2c(c1)OCCO2` (stereo not given), the AC50 entry was “inactive”.

On to `CSc1c(-c2ccccc2)nc2ccc(Cl)cc2c1C(=O)O`, for which the AC50 result is “inactive”.

With `CC[C@@H](c1ccccc1)n1c(=O)n2n(c1=O)[C@H]1[C@H](O)[C@H]3O[C@@H]3/C(=N/OCc3ccccc3)[C@@H]1CC2`, the activity, negative = inhibition was -0.045% [at 11.4 µM].

With `Cn1c(=O)n(CCC(=O)O)c2ccccc21`, the AC50 result was “inactive”.

On to `O=C(Cn1cnc([N+](=O)[O-])c1)NCc1ccc(F)cc1`, for which the AC50 result was “inactive”.

For `O=C(c1cc(-c2ccncc2)nc2ccccc12)N1CCN(c2ccc(N3CCOCC3)nn2)CC1`, the AC50 result is “inactive”.

`Cc1cc(C(=O)CSc2nnc(-c3ccccc3)o2)c(C)n1CC1COc2ccccc2O1` (stereo not given): the AC50 result is “inactive”.

Consider `N#Cc1c(NC(=O)C2CC(c3ccccc3Cl)=NO2)sc2c1CCC2` (stereo not given), for which the half-maximal activity concentration (AC50) was 3.55 µM (active).

Regarding `CC(C)NC(=O)N1CC2(CCN(C(=O)c3ccncc3)CC2)C1`, the AC50 result was “inactive”.

For `CCCCN(C)Cc1c(C)[nH]c2ccc(Cl)cc2c1=O`, the AC50 was 5.01 µM (active).

As to `COCC(=O)N1CCN(c2ccc([N+](=O)[O-])cc2)CC1`, the AC50 result is “inactive”.

With `Nc1ccc(-c2nc3c(Cl)c(N)ccc3[nH]2)cc1`, the AC50 was 0.794 µM (active).

On to `CCC(=O)[C@@]1(C)[C@H](C)C[C@@H]2[C@@H]3CCC4=CC(=O)C=C[C@@]4(C)[C@H]3[C@H](O)C[C@]21C`, for which the AC50 entry was “inactive”.

As for `O=C(N/N=C/c1cccc(C(F)(F)F)c1)C1CCN(c2ncc(C(F)(F)F)cc2Cl)CC1`, the AC50 entry was “inactive”.

`CC(=O)Nc1ccc(S(=O)(=O)N2CCN(c3nc(NC4CCCC4)c4ccccc4n3)CC2)cc1`: the AC50 result is “inactive”.

As to `O=C(c1ccc(C(F)(F)F)cc1)c1c[nH]c(C(=O)NCCCn2ccnc2)c1`, the AC50 was 2 µM (active).

`CC(CO)Nc1nc(SCc2ccccc2)nc2sc3c(c12)CCC3` (stereo not given): the AC50 is 0.2 µM (active).

For `COCCCNC(=O)c1c(N)n(/N=C/c2ccccn2)c2nc3ccccc3nc12`, the AC50 was 2 µM (active).

For `COc1ccc(S(=O)(=O)N2CCc3ccccc3C2)cc1OC`, the AC50 result was “inactive”.

As to `CCCC(=O)N1c2ccccc2C(N(C(C)=O)c2ccccc2)CC1C` (stereo not given), the AC50 result is “inactive”.

Regarding `CC(C)CN1CCCC2(CCN(C(=O)c3cnccn3)CC2)C1`, the AC50 entry is “inactive”.

As for `Nc1ncnc2c1ncn2[C@@H]1CCCO1`, the AC50 entry is “inactive”.

Regarding `CCNC(=O)CSc1nnc(C2CC2)n1-c1ccccc1`, the AC50 result was “inactive”.

Consider `O=C(O)[C@H](CCc1ccccc1)N1C(=O)c2ccccc2C1=O`, for which the activity, negative = inhibition was -9.63% [at 2.29 µM].

As for `COc1ccc(-n2c(=O)c(-c3ccccc3)nc3cnc(N4CCNCC4)nc32)cc1`, the AC50 was 15.8 µM (active).

For `c1ccc(CNc2ccnc(-c3ccc4c(c3)OCO4)n2)cc1`, the AC50 was 0.398 µM (active).

Regarding `Cc1ccc(NC(=O)/C(=C\c2ccc([N+](=O)[O-])cc2)NC(=O)c2ccccc2)cc1`, the AC50 entry is “inactive”.

As to `O=C(OC(C(=O)NC1CCCC1)c1ccncc1)C1=Cc2ccccc2OC1` (stereo not given), the AC50 was 11.2 µM (active).

With `COc1ccc(S(=O)(=O)N(C)CC(=O)NCc2ccco2)cc1`, the AC50 entry was “inactive”.

As usually defined, the AC50 is the concentration at which the activity in the assay is half-maximal.
